Test results published in PubChem BioAssay (NCI).
About 83,000 compounds went through this panel and 20% of them were active in at least one assay; those are over-represented in the sample as a whole.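 Compound tested at a single concentration for 48 hours in 96-well plates; a percent growth value below 10 was scored as active.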 Unmarked numbers belong to inactive results. The source made the active and inactive calls.

Columns and labels:
Assay in all cases: NCI-60 one-dose screen, 48 h (100 = growth as untreated, 0 = no growth, -100 = all killed)
786-0 renal = conditions: 10 µM unless noted
DU-145 prostate = conditions: 10 µM unless noted
MDA-MB-231 breast = conditions: 10 µM unless noted
SF-268 CNS = conditions: 10 µM unless noted
SF-539 CNS = conditions: 10 µM unless noted
UACC-257 melanoma = conditions: 10 µM unless noted
HCT-15 colon = conditions: 10 µM
SNB-19 CNS = conditions: 10 µM unless noted
PC-3 prostate = conditions: 10 µM unless noted
UACC-62 melanoma = conditions: 10 µM unless noted
LOX IMVI melanoma = conditions: 10 µM unless noted
SK-MEL-28 melanoma = conditions: 10 µM unless noted
SN12C renal = conditions: 10 µM unless noted
MOLT-4 leukemia = conditions: 10 µM
OVCAR-8 ovarian = conditions: 10 µM unless noted
OVCAR-3 ovarian = conditions: 10 µM unless noted
MDA-MB-435 melanoma = conditions: 10 µM unless noted
SW-620 colon = conditions: 10 µM unless noted
MCF7 breast = conditions: 10 µM unless noted
KM12 colon = conditions: 10 µM unless noted

SMILES	growth (786-0 renal)	growth (DU-145 prostate)	growth (MDA-MB-231 breast)	growth (SF-268 CNS) [%]	growth (SF-539 CNS)	growth (UACC-257 melanoma) [%]	growth (HCT-15 colon)	growth (SNB-19 CNS) [%]	growth (PC-3 prostate) [%]	growth (UACC-62 melanoma)	growth (LOX IMVI melanoma)	growth (SK-MEL-28 melanoma) [%]	growth (SN12C renal) [%]	growth (MOLT-4 leukemia)	growth (OVCAR-8 ovarian) [%]	growth (OVCAR-3 ovarian)	growth (MDA-MB-435 melanoma)	growth (SW-620 colon)	growth (MCF7 breast)	growth (KM12 colon)
CC(C)OC(=S)[S-].[Au+].c1ccc([PH+](c2ccccc2)c2ccccc2)cc1	2.78% (active)	50%	-14.3% (active)	18.2	7.83% (active)	28.1	-14.2% (active)	25.1	42.9	0.794% (active)	-64.9% (active)	16.5	16.7	10.9%	27.2	-43% (active)	30.3%	-59.2% (active)	2.73% (active)	69.4%
Cc1cc(CCl)c(C)cc1CCl	36.9%	1.11% (active)	108%	41.9		62.1	75.2%	51	66.9	60.6%	28%	77.7	30.9	29.7%	61.7	2.57% (active)	76.5%	59.9%	7.03% (active)	-43.7% (active)
COc1c(O)c2c3c(c1OC)-c1ccccc1CC3N(C)CC2 (stereo unspecified)	100%	116%	96.3%	101	107%	103	105%	102	100	94.9%	99.3%	117	99.9	83.6%	110	109%	104%	117%	100%	100%
CC(C)(C)[Si](C)(C)OC1[C@@H](O[Si](C)(C)C(C)(C)C)[C@@H](CNC(=O)NC(=O)CF)O[C@H]1n1cnc2c(NC(=O)Nc3ccccc3)ncnc21 (stereo partly specified)	61.4%	47.6%	85.9%	26.6	92.6%		80.7%		14.5	76.6%	12.2%	93.2	44.3	-13.4% (active)	51.4	19.8%	70.5%	33.8%	19%	28.5%
S=P(Nc1ccccc1)(Nc1ccccc1)c1ccccc1	94.6%	122%	90%	90.8	95.8%	102	104%	85.3	85.9	84.2%	89.1%	119	104		111	103%	101%	103%	109%	102%
CNC(=O)Oc1cc(C(C)C)ccc1Sc1ccc(C(C)C)cc1OC(=O)NC	105%	72.8%	58.4%	60.2	56.8%	65.5	28.6%	79	53.7	47.2%	62.2%	66.3	85.3	26.8%	66.9	69.2%	4.24% (active)	43.6%	58.8%	57.9%
OC1(c2ccccc2F)c2ccccc2C2=NCCN21 (stereo unspecified)	96.6%	113%	109%	116	100%	111	108%	108	95.6	96%	96.9%	109	101	97.7%	104	87.9%	110%	96.8%	103%	105%
Oc1ccc(O)c2c1C1(Cl)C(Cl)=C(Cl)C2(Cl)C1(Cl)Cl	69.1%	63.2%	41.3%	44.7	68.2%	46.6	45.3%	64.9	42.4	37.1%	43.1%	67.9	56.4	54.3%	74	40.4%	-3.33% (active)	56.9%	38.9%	34.6%
